# Sampled rows, rich in hits. Any-hit rate of the full collection: about 10%.
# GPT2 inh = blocks human glutamate pyruvate transaminase 2; Q8TD30; AID 1671188; Potency, µM (doses to about 57.7 µM), inactives show at the top dose activity change, negative = inhibition, most hits filed as inhibitors; actives 0.25% (n = 100,000); Recombinant GPT2, coupled pyruvate oxidase/HRP Amplex Red fluorescence; further: on the % scale 0 is the no-effect control and ±100 the full control effect; nearly all actives have a fitted effect of over 60% in size
#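 Recombinant GPT2 (10ng/uL) with 250uM a-KG and 2mM L-alanine, 30 min at room temperature, in HEPES pH 7.5 buffer. Pyruvate detected by pyruvate oxidase/HRP/Amplex Red fluorescence after 30 min in the dark; AOA (50uM) as positive control.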
# NPR1 antag = antagonists of human natriuretic peptide receptor Npr1; P16066; HEK293 hNpr1 GloSensor cGMP, ANP-stimulated luminescence; Potency, µM (doses to about 46.3 µM), for inactives: at the highest dose activity change, negative = inhibition, actives largely listed as inhibitors; actives 1.6% (n = 76,000); calls by dose curve; further: on the % scale 0 is the no-effect control and ±100 the full control effect; nearly all actives have a fitted effect of over 60% in size
# Target sequence (P16066 whole entry, looked up): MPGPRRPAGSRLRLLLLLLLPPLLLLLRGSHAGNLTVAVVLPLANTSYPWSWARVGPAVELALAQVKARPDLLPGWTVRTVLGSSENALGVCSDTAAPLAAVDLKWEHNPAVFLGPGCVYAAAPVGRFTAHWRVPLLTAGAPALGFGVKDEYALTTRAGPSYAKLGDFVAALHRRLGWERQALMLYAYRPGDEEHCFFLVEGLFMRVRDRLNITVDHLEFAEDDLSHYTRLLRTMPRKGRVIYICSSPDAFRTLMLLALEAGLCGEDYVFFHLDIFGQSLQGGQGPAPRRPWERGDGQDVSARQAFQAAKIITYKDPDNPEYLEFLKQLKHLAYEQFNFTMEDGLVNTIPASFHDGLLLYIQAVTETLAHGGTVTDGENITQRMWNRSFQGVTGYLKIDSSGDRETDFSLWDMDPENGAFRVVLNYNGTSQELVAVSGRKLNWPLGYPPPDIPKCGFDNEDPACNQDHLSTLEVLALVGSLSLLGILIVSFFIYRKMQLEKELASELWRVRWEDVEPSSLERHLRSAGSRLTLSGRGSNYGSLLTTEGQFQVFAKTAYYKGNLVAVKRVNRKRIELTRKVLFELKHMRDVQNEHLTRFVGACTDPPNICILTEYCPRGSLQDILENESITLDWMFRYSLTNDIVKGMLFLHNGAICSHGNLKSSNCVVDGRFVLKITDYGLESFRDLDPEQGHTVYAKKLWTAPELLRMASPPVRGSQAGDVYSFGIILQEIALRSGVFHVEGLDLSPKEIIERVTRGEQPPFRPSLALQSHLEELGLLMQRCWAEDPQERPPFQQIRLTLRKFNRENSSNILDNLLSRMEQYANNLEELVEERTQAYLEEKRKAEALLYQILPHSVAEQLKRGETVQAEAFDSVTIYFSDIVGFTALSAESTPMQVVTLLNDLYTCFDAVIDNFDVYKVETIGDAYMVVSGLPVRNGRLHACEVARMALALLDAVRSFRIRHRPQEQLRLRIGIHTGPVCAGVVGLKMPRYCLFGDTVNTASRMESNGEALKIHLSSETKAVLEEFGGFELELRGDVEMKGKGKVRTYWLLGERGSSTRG
#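 HEK293 cells stably expressing human Npr1 and cGMP GloSensor pGS-40F, loaded 2 h with 2% GloSensor reagent, given compound 30 min at room temperature. Luminescence read before and 20 min after 0.1 nM hNppA.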
# HEK293 tox = HEK 293 cell cytotoxicity; actives 6.6% (n = 94,000); AID 1345083; HEK 293 viability, ATP luminescence (CellTiter-Glo), 48-72 h; Potency, µM (top dose mostly 115 µM), inactives show at the top dose activity change, negative = cytotoxicity, most hits filed as inhibitors; further: on the % scale 0 is the no-effect control and ±100 the full control effect; nearly all actives have a fitted effect of over 60% in size
#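 HEK 293 cells at 250 cells/well were exposed to compounds by pintool transfer for 48 or 72 hr at 37 degree Celsius, 5% CO2. Viability was read as ATP-coupled luminescence with CellTiter-Glo after 10 min at room temperature.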
# FLuc inh-1 = inhibitors of firefly (Photinus pyralis) luciferase; Potency, µM (top dose mostly 115 µM), usual class: inhibitors; AID 1347043; actives 2.5% (n = 76,000); purified P. pyralis luciferase, luminescence, biochemical; P08659; further: on the % scale 0 is the no-effect control and ±100 the full control effect; nearly all actives have a fitted effect of over 65% in size
#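 Inhibitors were tested against purified firefly luciferase in a biochemical, low-substrate format (both substrates at 10uM) and luminescence measured with a CCD imager.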
# 3T3 cytotox = kills NIH 3T3 cells. actives 4.3% (n = 94,000). Potency, µM (doses to about 96.7 µM), without a hit: at the top dose activity change, negative = cytotoxicity, usual class: inhibitors. NIH 3T3 viability, CellTiter-Glo ATP luminescence, 48-72 h. AID 1345082; further: on the % scale 0 is the no-effect control and ±100 the full control effect; nearly all actives have a fitted effect of over 55% in size
#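 Mouse fibroblast NIH 3T3 cells, 400 per well, received compound via pintool and were incubated for 48 or 72 hr prior to CellTiter-Glo ATP luminescence measurement.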
# FLuc SDR no ATP = firefly luciferase binding stabilization, ATP absent | actives 7.8% (n = 1,300) | Purified FLuc-C-HiBiT, Nano-Glo HiBiT luminescence, no ATP | AID 1963318 | Potency, µM (titrated, usually from 32.7 µM), for the others: at the highest dose activation (signal gain), hits mostly activators | shares compounds with FLuc inh-1; further: nearly all actives have a fitted effect of over 55% in size
# FLuc SDR ATP = binders stabilizing firefly luciferase, plus ATP; shares compounds with FLuc inh-1; purified FLuc-C-HiBiT + ATP, HiBiT complementation luminescence; Potency, µM (top dose mostly 32.7 µM), without a hit: at the top dose activation (gain of signal), usual class: activators; actives 8.7% (n = 1,300);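 further: signal reports ligand binding via conformational change of the enzyme rather than luciferase catalysis; % of control where 0% means no effect; nearly all actives have a fitted effect of over 55% in size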
# FLuc inh-2 = inhibitors of firefly luciferase enzymatic activity | shares compounds with FLuc inh-1 | purified FLuc-C-HiBiT enzyme, luciferin luminescence | Potency, µM (highest dose often 32.7 µM), without a hit: top-dose activity change, negative = inhibition, usual class: inhibitors | actives 42% (n = 1,300); further: on the % scale 0 is the no-effect control and ±100 the full control effect; nearly all actives have a fitted effect of over 70% in size
# * hit, by the source's call; i = inactive; ? = inconclusive; nt = not tested or not shown; [ ] = remark or other dose. Unless noted, the call rests on the fitted dose curve; in most records, active means well fitted curve in the direction sought with a large enough effect; inconclusive means small, poorly fitted or top-dose-only effect, or another doubt; inactive means no such curve, though single readings can be large; an effect the other way counts as inactive or inconclusive. Potency means the concentration at half of the fitted maximal effect.
SMILES,GPT2 inh,NPR1 antag,HEK293 tox,FLuc inh-1,3T3 cytotox,FLuc SDR no ATP,FLuc SDR ATP,FLuc inh-2
Cc1ccc2nc(-c3ccc(NC(=O)Cc4ccccc4)cc3)sc2c1,nt,nt,nt,nt,nt,12.5%,14.3%,?
O=C(Nc1cccc(-c2ccc(N3CCOCC3)nn2)c1)Nc1cccc(Cl)c1F,-2.2%,?,22.4µM*,1.58µM*,31.6µM*,28.9%,18.1%,5.56µM*
COc1cccc(CN2CCc3c(cc(C(=O)Nc4cc(C)ccc4OC)n3C)C2)c1,-10.2%,-5.7%,31.6µM*,8.91µM*,?,11.8%,14.0%,-11.5%
Cn1ncc2c(C(=O)Nc3ccccc3F)cc(-c3ccccc3F)nc21,nt,nt,?,nt,-20.9%,nt,nt,nt
Cc1ccc(CNC(=O)c2cc3n(n2)CC(c2ccc(Cl)cc2)OC3)cc1 (centres undefined),-1.0%,?,?,i,?,nt,nt,nt
Cc1ccc2nc(-c3ccc(NC(=O)COc4ccc(Br)cc4Br)cc3)sc2c1,nt,nt,nt,nt,nt,?,?,3.51µM*
CN1CC(=O)N(C2CCCC2)Cc2c1ncnc2N1CCN(c2ncccn2)CC1,-15.4%,-14.1%,-24.1%,i,-20.8%,nt,nt,nt
O=C1CC2(CCN(CC3CC3)CC2)Oc2cc(Cl)ccc21,i,?,?,3.16µM*,-12.4%[138 µM],13.9%[49.3 µM],18.9%[49.3 µM],?
Cc1ccc(-c2cccc(CN3CCCC(NC(=O)C4CCCC4)C3)c2)cc1Cl (centres undefined),i,nt,-9.4%,nt,-14.6%,nt,nt,nt
O=C(c1nnc(CN2CCOCC2)n1-c1ccccc1)N1CCC[C@@H]1C(c1ccccc1)c1ccccc1,3.0%,-2.1%,?,i,?,nt,nt,nt
CN(C)c1ccc(C(=O)N2CCCC(COc3ccccc3C(=O)N3CCCCC3)C2)cc1 (centres undefined),i,-2.1%,?,i,-18.0%,nt,nt,nt
COc1ccc(-c2cc(N3CCCC(NC(=O)c4cccs4)C3)n[nH]2)cc1 (centres undefined),?,-17.6%,?,14.1µM*,?,20.9%,13.3%,?
Clc1cccc(Nc2cc3c(cn2)CN(Cc2cccnc2)CCN3)c1,?,?,31.6µM*,1.26µM*,?,?,?,12.8µM*
Cn1cnc(C(=O)N2CCC(Cc3ccc(C(=O)N4CCOCC4)cc3)CC2)c1,i,2.9%,2.8%,i,-15.4%,nt,nt,nt
CC(=O)NC1CCN(Cc2cn(-c3ccc(C)cc3)nc2-c2cccc(C)c2)C1 (centres undefined),i,-0.7%,?,12.6µM*,?,14.7%,9.1%,?
Cc1c(CCNC(=O)c2ccc(Br)o2)sc2nc(-c3ccc(Cl)cc3)nn12,nt,nt,nt,nt,nt,19.1%,10.5%,?
O=C(O)c1ccc(-c2noc(-c3cccc(F)c3)n2)cc1,nt,nt,nt,nt,nt,17.4%,?,4.95µM*
C=CCS(=O)(=O)N1CCCC(CCc2c(F)cccc2F)C1 (centres undefined),i,1.8%,?,i,?,nt,nt,nt
Cc1ccc(NC(=O)c2ccc(CN3C(=O)NC4(CCOCC4)C3=O)cc2)cc1C,i,?,?,10µM*,-15.4%,?,13.9%,?
Cc1nn2c(c1-c1ccccc1OCc1ccccc1)N(C(=O)c1cccnc1)CCC2,i,2.7%[70.6 µM],-7.4%[172 µM],i,?,nt,nt,nt
COc1ccc(N2CCN(C(=O)c3noc(-c4ccc(C)cc4)n3)CC2)cc1,0.8%,-20.8%,?,14.1µM*,?,22.6%,15.1%,?
COCC[C@]1(O)CCN(C(=O)C2CCN(C3CCCC3)CC2)C[C@H]1C,i,9.2%,i,i,i,nt,nt,nt
CN(C(=O)c1ccccc1)C1CCCc2ccccc21 (centres undefined),i,-0.3%[70.6 µM],?,i,?,nt,nt,nt
Cn1ccc2c(C(=O)NCc3cccnc3)nc(-c3ccccc3)cc21,-5.4%[88.5 µM],?,?,i,?,nt,nt,nt
Cc1cc2c(c(-c3nc4ccccc4s3)c1)OC(CNC(=O)CCc1cccnc1)C2 (centres undefined),nt,nt,nt,nt,nt,14.4%,8.9%,?
SMILES,GPT2 inh,NPR1 antag,HEK293 tox,FLuc inh-1,3T3 cytotox,FLuc SDR no ATP,FLuc SDR ATP,FLuc inh-2
O=C1Nc2ccc(-c3ccc4c(c3)OCO4)cc2C(=O)N2CCN(C(=O)NC3CCCCC3)C[C@H]12,-2.2%,1.4%,?,i,?,nt,nt,nt
CNc1nccc(N2CCC(CC(=O)NCc3cccc(OC)c3OC)CC2)n1,i,2.3%,?,i,?,nt,nt,nt
NC(=O)[C@@H]1C[C@H](Oc2cccnc2)CN1S(=O)(=O)c1ccc2c(c1)OCCO2,3.2%,-1.8%,-13.1%,i,-24.7%,nt,nt,nt
C[C@@H]1C(=O)O[C@H]2[C@H]1CC[C@@]1(C)Cc3sc(NC(=O)c4c(F)cccc4F)nc3[C@@H](C)[C@H]21,-4.9%,?,?,2.24µM*,-28.8%,20.5%,19.4%,9.89µM*
Cc1ccc(NC(=O)Nc2ccccc2)c(=O)n1CC(=O)NCC1CCCO1 (centres undefined),-21.1%,-12.9%,-0.7%,14.1µM*,?,?,?,?
COc1ccc(N2CCN(c3ncncc3-c3nc(-c4ccccc4)no3)CC2)cc1,?,-9.8%,?,i,?,nt,nt,nt
Cn1ncc2c(C(=O)Nc3ccc(Cl)cc3)cc(-c3ccc(C(F)(F)F)cc3)nc21,nt,nt,i,nt,-9.4%,nt,nt,nt
NC(=O)c1cccc(-c2cc3c(cn2)CN(Cc2ccccc2)CCN3)c1,2.6%[88.5 µM],-1.9%[70.6 µM],?,14.1µM*,-20.1%[138 µM],17.4%[49.3 µM],12.1%[49.3 µM],?
COc1ccc(Nc2ccnc(N3CCCC(C(=O)N4CCCCC4)C3)n2)cc1 (centres undefined),i,nt,?,nt,?,nt,nt,nt
CN1CCCCC(CC(=O)Nc2ccc(OC(F)(F)F)cc2)C1=O (centres undefined),i,-1.5%,-17.5%,i,0.5%,nt,nt,nt

# Screening data as filed in PubChem BioAssay.
